According to publication PMC4336329 (PLoS ONE, 2015):
Screen size: about 310,000 compounds; about 14,000 (4.5%) showed an effect of 50% or more. Effects have a minus sign here. This is one part of a sample in which strong results are shown more often than they occur.

target: human ether-à-go-go-related gene (hERG) potassium channel (human, UniProt Q12809); test: primary screen, population patch clamp on CHO cells stably expressing hERG; higher = less effect of the substance
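Also: peak tail current of the secondary pulse compared with the same well before compound.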

Sequence of human ether-à-go-go-related gene (hERG) potassium channel (Q12809 whole entry, looked up): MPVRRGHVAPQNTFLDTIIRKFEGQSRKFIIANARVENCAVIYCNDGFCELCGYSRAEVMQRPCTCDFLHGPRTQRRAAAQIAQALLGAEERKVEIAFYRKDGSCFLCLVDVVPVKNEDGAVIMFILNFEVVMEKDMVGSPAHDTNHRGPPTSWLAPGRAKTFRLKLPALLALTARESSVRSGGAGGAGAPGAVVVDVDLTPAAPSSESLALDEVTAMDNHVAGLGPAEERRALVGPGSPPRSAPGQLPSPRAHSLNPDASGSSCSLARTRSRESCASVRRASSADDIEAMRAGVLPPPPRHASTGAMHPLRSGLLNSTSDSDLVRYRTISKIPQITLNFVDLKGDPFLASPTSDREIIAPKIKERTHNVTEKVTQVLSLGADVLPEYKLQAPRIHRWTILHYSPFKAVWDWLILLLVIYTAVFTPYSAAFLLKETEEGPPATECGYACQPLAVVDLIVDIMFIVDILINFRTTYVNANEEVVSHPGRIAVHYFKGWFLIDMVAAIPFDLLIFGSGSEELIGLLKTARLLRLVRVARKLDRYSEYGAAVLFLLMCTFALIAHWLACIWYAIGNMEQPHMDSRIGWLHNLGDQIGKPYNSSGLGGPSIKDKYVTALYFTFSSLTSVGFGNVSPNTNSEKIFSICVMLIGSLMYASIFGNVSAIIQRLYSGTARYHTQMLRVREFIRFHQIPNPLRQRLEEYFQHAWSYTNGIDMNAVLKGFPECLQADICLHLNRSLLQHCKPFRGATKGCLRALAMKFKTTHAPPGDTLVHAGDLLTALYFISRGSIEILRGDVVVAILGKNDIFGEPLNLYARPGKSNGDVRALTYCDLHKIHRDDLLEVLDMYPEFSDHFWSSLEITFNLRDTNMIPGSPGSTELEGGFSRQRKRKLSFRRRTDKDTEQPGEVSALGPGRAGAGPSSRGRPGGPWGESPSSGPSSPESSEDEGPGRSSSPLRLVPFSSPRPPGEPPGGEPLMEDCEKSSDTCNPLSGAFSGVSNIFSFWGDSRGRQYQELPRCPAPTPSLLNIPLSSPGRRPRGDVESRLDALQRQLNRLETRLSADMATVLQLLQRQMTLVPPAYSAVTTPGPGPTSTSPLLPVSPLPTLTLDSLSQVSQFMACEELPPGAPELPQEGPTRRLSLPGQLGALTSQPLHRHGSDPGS

| Structure (SMILES) | hERG current change (%, negative = inhibition) at 10uM |
| --- | --- |
| COc1cccc(-c2sc3ccc(OC)cc3c2C#CCC(C)O)c1 (centres unmarked) | 25.8% |
| COc1cc(CCC(=O)N2CCN(c3ccc([N+](=O)[O-])cc3)CC2)cc(OC)c1OC | -78.4% |
| O=c1c2ccccc2nc(Cc2ccccc2)n1-c1ccc(O)cc1 | -23.9% |
| O=C(NCc1ccccn1)C1CC(=O)N(C2CCCC2)C1 (centres unmarked) | 9.62% |
| CCc1cc2c3c(c1)C1(C(=O)N3C(C)(C)CC2C)C(C#N)=C(N)N2C(=C1C#N)Nc1ccccc12 (centres unmarked) | -1.49% |
| Cc1ccc(N2CCN(S(=O)(=O)c3ccc4oc(=O)ccc4c3)CC2)cc1Cl | 3.42% |
| COc1cc(C(=O)NNC(=O)c2cc(C)[nH]n2)cc(OC)c1OC | 18.8% |
| COc1cc(/C=N/Nc2nc3ccccc3[nH]2)cc(OC)c1O | -55.9% |
| Cc1cc(NC(=O)CCC(=O)N(Cc2ccccc2)C2(C(=O)NC3CCCCC3)CCCC2)no1 | 21.1% |
| O=C(c1ccccc1)c1ccc(C(=O)N2CCN(c3ccccc3Cl)CC2)cc1 | -13.3% |
| O=C(NCCCn1ccnc1)c1cc(-c2ccncc2)nc2ccccc12 | -56.3% |
| CCCCCCn1c(=O)c(F)cn(Cc2ccc(OC)c([N+](=O)[O-])c2)c1=O | -40.3% |
| Cc1cccc(CN2CCN(c3nc4nonc4nc3NC3CC3)CC2)c1 | -4.44% |
| CCOc1ccc(CN2CCN(C(=O)c3ccco3)CC2)cc1.O=C(O)C(=O)O | -26.8% |
| Cc1ccc(C(=O)N2CCN(Cc3ccc4c(c3)OCO4)CC2)cc1C | -14.4% |
| COc1cc(CN2CCN(C(O)(c3ccccc3)c3ccccc3)CC2)cc(OC)c1OC.O=C(O)C(=O)O | -55.1% |
| N#Cc1ccc(C(=O)CN2CCN(c3ccccc3)CC2)cc1 | -42.8% |
| C=CCOc1ccc(Br)cc1CNCCCN1CCOCC1.Cl | -27.7% |
| Cc1cccc(CC2SC(N3CCN(c4ccccc4)CC3)=NC2=O)c1 (centres unmarked) | -53.5% |
| COc1ccc(CCC(=O)NC2CCCN(Cc3ccc(Cl)cc3)C2)cc1OC (centres unmarked) | -48.2% |
| COC(=O)/C=C1/SC(=NC(=O)c2ccc(Cl)cc2)NC1=O | 26.7% |
| C=CCN1C(=O)c2ccc(C(=O)N3CCN(S(=O)(=O)c4cccc(Cl)c4)CC3)cc2C1=O | -14.8% |
| Cc1cccc(-n2c(SCC(=O)Nc3nonc3C)nnc2-c2ccoc2C)c1 | -78.9% |

| Structure (SMILES) | hERG current change (%, negative = inhibition) at 10uM |
| --- | --- |
| CCOC(=O)c1c(OCCO)nn(-c2ccc(Cl)cc2)c1N | -51.8% |
| Nc1nc(SCC(=O)NCc2ccco2)[nH]c(=O)c1-c1ccccc1 | 22.3% |
| CCCS(=O)(=O)N1CCC(C(=O)N2CCC(Cc3ccccc3)CC2)CC1 | -63% |
| COc1cccc(-c2cc(C(=O)NC3CCCC3)c3ccccc3n2)c1 | -36.8% |
| COc1ccc(NC(=O)N2C3CCCC2CC(NC(=O)c2ccccc2)C3)cc1 (centres unmarked) | -15.9% |
| Cn1c2c(c(=O)n(C)c1=O)C(c1ccc(Br)cc1)Nc1ccccc1O2 (centres unmarked) | -19.4% |
| Cc1ccc(N(C)S(=O)(=O)c2csc(C(N)=O)c2)cc1C | -14.8% |
| Cc1ccc(S(=O)(=O)n2nc(C)c(Br)c2C)c(C)c1C | 20.8% |
| Cc1ccc(C(=O)c2cc3c(cc2N)OCCO3)cc1 | -11.4% |
| Cc1ccc(C(c2nnnn2CCc2ccccc2)N2CCSCC2)cc1 (centres unmarked) | -13.5% |
| COc1ccc(C)cc1S(=O)(=O)N(CC(=O)NCc1ccc(Cl)cc1)Cc1ccccc1 | 8.35% |
| COc1ccc(S(=O)(=O)N2CCN(C(=O)COc3ccc(C)c(C)c3)CC2)cc1OC | -37.1% |
| CN(C)CCCN(C(=O)c1ccc(S(=O)(=O)N2CCc3ccccc32)cc1)c1nc2ccc(F)cc2s1.Cl | -13.7% |
| COc1ccc(-c2c(C)n([O-])c3c([n+]2=O)CCCC3)c(OC)c1 | 6.26% |
| O=C(C1=C[C@H](c2ccc(C(F)(F)F)cc2)C[C@H](OCc2ccc(CO)cc2)O1)N1CCCCCCC1 | -17.7% |
| COC(=O)c1cc(C(=O)OC)cc(N2C(=O)CC(NNC(=O)c3ccc(C)cc3)C2=O)c1 (centres unmarked) | -11.5% |
| O=C(/C=C/c1ccccc1)Nc1sc2c(c1C(=O)O)CCC2 | 5.92% |
| Cc1ccc(C(=O)Nc2ccc3cn[nH]c3c2)cc1S(=O)(=O)N1CCOCC1 | -8.78% |
| OCC1(Cc2cccc(C(F)(F)F)c2)CCN(Cc2cc(F)cc(F)c2)CC1 | -43.4% |
| CC(=O)c1c(C)oc2ccc(NS(=O)(=O)c3ccc(F)cc3C)cc12 | -13.8% |
| C[n+]1c(-c2ccccc2)sc2ccccc21.[O-][Cl+3]([O-])([O-])[O-] | 23.1% |
| C[C@H]1CCC[C@H](O)CCCCCc2cc(O)cc(O)c2C(=O)O1 | -51% |
| O=C(CCC1CCCN(Cc2ccc3c(c2)OCCO3)C1)NCc1ccc(F)c(F)c1 (centres unmarked) | -61.5% |

| Structure (SMILES) | hERG current change (%, negative = inhibition) at 10uM |
| --- | --- |
| CCCCCC1CCC(C(=O)N2CCOCC2)CC1 (centres unmarked) | -2.44% |
| Cc1ccc(/C=N/NC(=O)CSc2nc3ccccc3n2Cc2ccc(Cl)cc2)o1 | -16.2% |
| O=C(Cc1ccccc1)N1CCN(Cc2ccc(F)cc2)CC1.O=C(O)C(=O)O | 2.38% |
| CCOc1ccccc1NC(=O)c1sc2nc(C)nc(N3CCOCC3)c2c1C | -14.4% |
| CCCOc1ccc(OCCSc2ncccn2)cc1 | -2.55% |
| Cc1ccc(NC(=O)c2cccc3c2-c2ccccc2C3=O)cc1C | -9.58% |
| O=C(c1ccc(C(F)(F)F)cc1)C1CCCN(Cc2ccc(CO)o2)C1 (centres unmarked) | -24.6% |
| O=C(CS(=O)(=O)c1ccc(F)cc1)Nc1nccs1 | 9.06% |
| O=C1CS/C(=N\c2ccccn2)N1C1CCCCC1 | 13.7% |
| CN1C(=O)C(C)(C)c2cc(S(=O)(=O)N3CCCC(C(=O)Nc4ccc(Cl)cc4)C3)ccc21 (centres unmarked) | -9.27% |
| COC(=O)c1c(NC(C)=O)sc(C(=O)Nc2ccccc2OC)c1C | 16.2% |
| COc1ccc(C2C(C(=O)N3CCN(c4ccccn4)CC3)CC(=O)N2c2ccc(OC)cc2)cc1 (centres unmarked) | -78.7% |
| O=C(C1CCCN(c2ncnc3c2nc2n3CCCCC2)C1)N1CCN(c2ccccc2)CC1 (centres unmarked) | -74% |
| COc1cc(C(=O)NCCCc2nc3ccccc3n2Cc2cc(C)ccc2C)cc(OC)c1OC | -33.6% |
| Cc1oc(-c2cccc(Cl)c2)nc1CN1CCCC(C(=O)NCc2ccco2)C1 (centres unmarked) | -73% |
| O=[N+]([O-])c1ccc(O)c(/C=N/n2c(-c3ccccc3)n[nH]c2=S)c1 | 17.9% |
| NC1=NC[C@H](Cc2ccccc2)N1CCc1cccc(F)c1 | 6.16% |
| CN(C)CCCN(C(=O)C1=COCCO1)c1nc2ccc(Br)cc2s1.Cl | -67.2% |
| C/C(=N\NC(=O)CN1CCCCC1)c1cccc([N+](=O)[O-])c1 | -25.9% |
| Cc1ccc(Cl)cc1NC(=O)C1CCCN1S(=O)(=O)c1ccc(-c2ccc(=O)[nH]n2)s1 (centres unmarked) | -65.4% |
| Cc1ccc([C@@H]2C[C@H]3CN(Cc4cccc(Cl)c4)C(=O)[C@]34CCCN24)o1 | -34.3% |
| CC1Cc2nc(SCC(=O)N3CCN(c4ccccc4)CC3)n(CCc3ccccc3)c(=O)c2S1 (centres unmarked) | -47.1% |
| O=C(C1CCCN1S(=O)(=O)c1cccc2cccnc12)N1CCn2c1nc1ccccc12 (centres unmarked) | -50.8% |

| Structure (SMILES) | hERG current change (%, negative = inhibition) at 10uM |
| --- | --- |
| Cc1ccc(Nc2c([N+](=O)[O-])cc(C(=O)N3CC(=O)Nc4ccccc43)cc2[N+](=O)[O-])c(C)c1 | 15.2% |
| COC(=O)Cn1cnc2sc(C)c(S(=O)(=O)N3CCN(c4ccccc4OC)CC3)c2c1=O | -5.55% |
| COc1cc(CNC(C)(C)CO)cc(Br)c1OCc1ccccc1.Cl | -17.2% |
| Cc1ccc(OCC(=O)N(C)CC(=O)Nc2ccc(Cl)c(C(F)(F)F)c2)c([N+](=O)[O-])n1 | -54.8% |
| CN(C(=O)c1ccc(C#N)cc1)c1nnc(-c2cnccn2)s1 | -8.93% |
| COc1ccc(CCNC(=O)CN2C(=O)COc3ccc(S(=O)(=O)N4CCOCC4)cc32)c(OC)c1 | -28.1% |
| COC(=O)c1ccc(NC(=O)CCN2CCN(c3ccccc3)CC2)cc1 | -28.9% |
| CN(C)CC/C=C1\c2ccccc2Sc2ccc(Cl)cc21.Cl | -56.7% |
| CCCCSCCCNC(=O)c1cn(CC)c2ccc(S(=O)(=O)N3CCOCC3)cc2c1=O | -44.9% |
| COc1ccccc1N1CCN(c2cc(C)nc3nc(C)nn23)CC1 | -57.6% |
| O=C(c1ccco1)N1CCN(Cc2csc(-c3ccccc3Cl)n2)CC1 | -64.9% |
| Cc1cc(C)c(C#N)c(Nc2cccc(Br)c2)n1 | 12.5% |
| c1ccc(COCCC2CO2)cc1 (centres unmarked) | 5.49% |
| CCOC(=O)C1CCN(c2nc3cc(OC)ccc3cc2C#N)CC1 | -16% |
| Cc1cccc(-n2[nH]c3c4c(ccc3c2=O)C(=O)c2ccccc2C4=O)c1 | 4.95% |
| COc1nc(N)c(S(=O)(=O)c2ccccc2)cc1C#N | -19% |
| CCn1c(/N=C/c2ccccc2NS(=O)(=O)c2ccc(C)cc2)nc2ccccc21 | -19.8% |
| CCOc1ccc(N(CC(=O)NCC2CCCO2)S(=O)(=O)c2ccc(C)cc2)cc1 (centres unmarked) | -10.3% |
| Cn1cc(C2=C(c3ccc(Cl)cc3Cl)C(=O)NC2=O)c2ccccc21 | 33% |
| O=C(NC(=S)Nc1ccc2ncccc2c1)c1ccccc1 | 2.36% |
